Only some compounds are listed: those with a hit (about 7.5% of all), similar ones and a draw of the others.
ELG1 repair inh – qHTS screen for small molecules that inhibit ELG1-dependent DNA repair in human embryonic kidney (HEK293T) cells expressing luciferase-tagged ELG1 | HEK293T ELG1-luciferase reporter, luminescence, 16 h; DNA damage induced by 5-fluorouridine | Potency, µM (top dose mostly 46.1 µM), inactives show top-dose activity change, negative = inhibition, most hits filed as inhibitors | actives 2.3% (n = 330,000); also: potency is read from the fitted curve at half-maximal effect; nearly all actives have a fitted effect of over 55% in size
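Quantitative HTS, concentration-response format. 2,000 cells/well co-treated with 5-fluorouridine and compound, 16 hr in 5% CO2 at 37 °C; ONE-Glo luminescence read after 30 min.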
B2AR arrestin – qHTS assay of beta-arrestin-biased ligands of beta2-adrenergic receptor; Potency, µM (highest dose often 46.1 µM), inactives show at the top dose activation, most hits filed as activators; Beta-2 adrenergic receptor (Homo sapiens), P07550; beta-arrestin recruitment to beta2AR, cell-based reporter; actives 0.02% (n = 330,000);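 also: potency is read from the fitted curve at half-maximal effect; 0% = DMSO controls and full agonism = EC100 isoproterenol or metaproterenol; nearly all actives have a fitted effect of over 65% in size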
RORg inh – qHTS for inhibitors of ROR gamma transcriptional activity; Nuclear receptor ROR-gamma (Mus musculus), P51450; actives 5.4% (n = 310,000); AID 2551, 2010; Drosophila S2 Gal4-RORgamma UAS-luciferase reporter, 20 h; Potency, µM (highest dose often 53.6 µM), for the others: at the highest dose activity change, negative = inhibition, hits mostly inhibitors; also: potency is read from the fitted curve at half-maximal effect; nearly all actives have a fitted effect of over 60% in size
Target sequence (P51450 whole entry, looked up, the tested form may be a part): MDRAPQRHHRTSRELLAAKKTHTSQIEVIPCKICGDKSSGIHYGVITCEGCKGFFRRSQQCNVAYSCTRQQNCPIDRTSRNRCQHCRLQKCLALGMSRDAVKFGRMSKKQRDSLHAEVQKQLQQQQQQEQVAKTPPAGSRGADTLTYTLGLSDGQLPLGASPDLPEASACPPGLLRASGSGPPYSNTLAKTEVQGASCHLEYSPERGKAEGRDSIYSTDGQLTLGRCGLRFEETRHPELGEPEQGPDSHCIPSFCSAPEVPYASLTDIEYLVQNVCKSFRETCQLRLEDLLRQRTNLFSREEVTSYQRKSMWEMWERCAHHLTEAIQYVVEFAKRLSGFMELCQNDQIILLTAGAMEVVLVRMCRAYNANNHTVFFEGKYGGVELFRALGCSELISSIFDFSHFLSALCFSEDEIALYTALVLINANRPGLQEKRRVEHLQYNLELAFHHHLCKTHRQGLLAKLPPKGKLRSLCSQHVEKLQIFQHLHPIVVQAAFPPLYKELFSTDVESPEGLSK
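Schneider cells (Drosophila), stable Gal4 DBD–ROR gamma + UAS-luc; 1 hr cmpd preincubation; Cu2+ induction 700 uM final; 20 hr ambient; luminescence.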
VP16 counter – VP16 counterscreen qHTS for inhibitors of ROR gamma transcriptional activity; AID 2546, 2010; Drosophila S2 Gal4-VP16 UAS-luciferase, luminescence, 20 h; Potency, µM (highest dose often 53.6 µM), inactives show at the top dose activity, negative = inhibition, actives largely listed as inhibitors; actives 3.5% (n = 310,000);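 also: Gal4-VP16 expression switched on by copper sulfate through the metallothionein promoter; potency is read from the fitted curve at half-maximal effect; nearly all actives have a fitted effect of over 50% in size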
TSHR antagonist – Antagonists of the Thyroid Stimulating Hormone Receptor: HTS campaign; TSHR-expressing cells, TSH-stimulated cAMP HTRF, 2 h; active compounds read low; actives 0.2% (n = 330,000); activity change, negative = inhibition, % at 11.5 µM;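 active = activity change below a set negative limit, meaning inhibition stronger than a set level, cut at about -70% in these data; inconclusive = activity change between two set negative limits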
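Antagonism was scored as loss of TSH-driven cAMP in TSHR cells, stimulated with 4nM TSH (EC80) for 2 hours at 37 deg C and detected by homogeneous HTRF competition immunoassay.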
Starred values were filed as active, the others as inactive; [ ] = dose if it differs, or a comment. Unless noted, calls follow the shape of the dose curve; as a rule, active = well fitted curve in the direction sought with a large enough effect; inconclusive = small, poorly fitted or top-dose-only effect, or another doubt; inactive = no such curve, though single readings can be large; an effect the other way counts as inactive or inconclusive. Unless noted, % is scaled to controls: 0 for no effect and ±100 for the full control effect.

Screening CC(=O)Nc1ccc(-c2csc(NNC(=O)c3ccc(C)cc3)n2)cc1 returned ELG1 repair inh -20.0%, B2AR arrestin -0.2%, RORg inh -22.3%, VP16 counter 2.7%[10 µM] and TSHR antagonist 9.8.
Screening O=C(NC(=S)Nc1ccccn1)c1ccccc1 returned ELG1 repair inh inconclusive, B2AR arrestin inconclusive, RORg inh inconclusive, VP16 counter inconclusive and TSHR antagonist -31.3.
CC1(C)Cc2c(c(N3CCOCC3)nc3sc4c(NN)ncnc4c23)CS1 was read as ELG1 repair inh inconclusive, B2AR arrestin -0.2%, RORg inh 7.94µM*, VP16 counter 7.08µM* and TSHR antagonist -7.5.
For CCc1ccccc1NC(=S)NCc1cccn1C the results were ELG1 repair inh 14.5%, B2AR arrestin -0.4%, RORg inh 12.6µM*, VP16 counter 11.2µM* and TSHR antagonist 7.9.
For CCOc1ccc(N2C(=O)CC(Sc3nnnn3-c3ccccc3)C2=O)cc1 (centres undefined) the results were ELG1 repair inh 13.2%, B2AR arrestin 0.0%, RORg inh 3.98µM*, VP16 counter inconclusive and TSHR antagonist 2.5.
For O=C1NC(=O)c2cc(Br)cc3cccc1c23 the results were ELG1 repair inh -0.2%, B2AR arrestin -0.1%, RORg inh 20.9%, VP16 counter 16.1% and TSHR antagonist -3.8.
`Cc1ccc(-n2nnnc2SC(C)C(N)=O)c(C)c1` (centres undefined) gave ELG1 repair inh 0.5%, B2AR arrestin 0.4%, RORg inh 17.6%, VP16 counter -5.6% and TSHR antagonist -10.2.
For CC1=C(C)CC(C(=O)Nc2ccc(C(=O)N3CCOCC3)cc2)C(C(=O)O)C1 (centres undefined) the results were ELG1 repair inh -4.2%, B2AR arrestin 0.3%, RORg inh 13.0%, VP16 counter -7.4% and TSHR antagonist 8.4.
`O=C1OCC(c2ccc(Cl)s2)=C1c1ccccc1[N+](=O)[O-]` gave ELG1 repair inh inconclusive, B2AR arrestin -0.1%, RORg inh 2.6%, VP16 counter -8.1% and TSHR antagonist -6.2.
Screening COc1ccccc1NC(=O)N1CCN(c2ccc3nnc(-c4ccc(F)cc4)n3n2)CC1 returned ELG1 repair inh inconclusive, B2AR arrestin -0.8%, RORg inh -12.2%, VP16 counter inconclusive and TSHR antagonist -14.0.
For C=CCCn1c(Cl)c(C#N)sc1=O the results were RORg inh -5.4% and VP16 counter -19.5%.
For CCOC(=O)c1ccc(NC(=S)NCCC2=CCCCC2)cc1 the results were ELG1 repair inh -24.6%, B2AR arrestin -0.9%, RORg inh 2.82µM*, VP16 counter 3.16µM* and TSHR antagonist -5.5.
For FC(F)(F)c1cc(Nc2ccccc2)nc(-c2ccccn2)n1 the results were ELG1 repair inh -12.7%, B2AR arrestin inconclusive, RORg inh 2µM*, VP16 counter 4.47µM* and TSHR antagonist 10.3.
`CCC1=C(OC(=O)N(CC)CC)N2C(=O)OC(=NCCOC)[C@]2(C)[C@H]2C1=CC[C@H]1C(=O)N(C)C(=O)[C@H]12` gave RORg inh -0.8% and VP16 counter -8.1%.
For O=C(c1[nH]nc2c1CCc1ccccc1-2)N1CCN(Cc2ccc3c(c2)OCO3)CC1 the results were ELG1 repair inh 9.2µM*, B2AR arrestin -0.1%, RORg inh inconclusive, VP16 counter -10.6% and TSHR antagonist -13.7.
`Cc1cccc(C)c1[N+](=O)[O-]` gave RORg inh 12.6% and VP16 counter 2.1%.
For COc1cccc(-c2cc(C(=O)N3CCOCC3)no2)c1 the results were ELG1 repair inh inconclusive, B2AR arrestin 0.4%, RORg inh inconclusive, VP16 counter inconclusive and TSHR antagonist 34.8.
Cc1cccc(-c2nnc(SCc3nc4ccccc4[nH]3)n2Cc2ccco2)c1 was read as ELG1 repair inh inconclusive, B2AR arrestin 0.5%, RORg inh -43.7%, VP16 counter -3.6% and TSHR antagonist 0.9.
`COc1ccc(-c2nn(-c3ccccc3)cc2/C=N/NC(=O)c2ccc(Br)o2)cc1` gave ELG1 repair inh inconclusive, B2AR arrestin -0.3%, RORg inh 1.26µM*, VP16 counter 3.98µM* and TSHR antagonist -94.8*.
For NC(=S)n1[nH]c(-c2ccc([N+](=O)[O-])cc2)c(N=Nc2cccc(Cl)c2)c1=O the results were ELG1 repair inh 3.66µM*, B2AR arrestin 0.2%, RORg inh 0.398µM*, VP16 counter 7.08µM* and TSHR antagonist inconclusive.
For CC1CCCCN1C(=O)CN1C(=O)CSc2ccc(S(=O)(=O)N3CCOCC3)cc21 (centres undefined) the results were ELG1 repair inh 22.9%, B2AR arrestin 0.2%, RORg inh -11.6%, VP16 counter -5.4% and TSHR antagonist 4.5.
For Cc1ccc(/C=C(\C#N)c2nc3ccccc3[nH]2)s1 the results were ELG1 repair inh inconclusive, B2AR arrestin -0.9%, RORg inh inconclusive, VP16 counter 10µM* and TSHR antagonist -28.7.
`S=C(Nc1ccccc1)c1ccccn1` gave ELG1 repair inh inconclusive, B2AR arrestin inconclusive, RORg inh 0.631µM*, VP16 counter 2µM* and TSHR antagonist -1.1.
For CCNc1ncc2nc(-c3ccc(Cl)cc3)c(=O)n(C)c2n1 the results were RORg inh -10.5% and VP16 counter -2.6%.
Screening COc1cnc(-c2ccccn2)nc1Sc1ccc(F)cc1 returned ELG1 repair inh 20.6µM*, B2AR arrestin 0.4%, RORg inh -28.6%, VP16 counter 3.55µM* and TSHR antagonist 21.8.
C/C(CCc1ccc2c(c1)OCO2)=N\N=C1\NC(=O)CC(C(=O)Nc2ccccc2F)S1 (centres undefined) was read as ELG1 repair inh 3.9%, B2AR arrestin 0.2%, RORg inh 11.2µM*, VP16 counter inconclusive and TSHR antagonist -8.0.
For CC(C)(C)C(=O)C(Oc1ccc(Cl)cc1)n1ccnc1 (centres undefined) the results were RORg inh -6.2%[10 µM] and VP16 counter 5.9%.
For CCCCCCCc1c(C#N)c(N)[nH]c(=S)c1C#N the results were ELG1 repair inh inconclusive, B2AR arrestin 0.3%, RORg inh 8.91µM*, VP16 counter -24.0% and TSHR antagonist -20.0.
Screening O=[N+]([O-])c1cc(-c2ncccn2)c([N+](=O)[O-])s1 returned ELG1 repair inh inconclusive, B2AR arrestin -0.5%, RORg inh 3.98µM*, VP16 counter 7.08µM* and TSHR antagonist -8.6.

High-throughput results deposited in PubChem by National Center for Advancing Translational Sciences (NCATS).
